# From PubChem BioAssay
# An excerpt weighted towards active compounds, which were near 4.8% of everything screened.
# DAX1 inh-1: DAX1 (NR0B1) inhibitors, primary screen, cell-based, HEK293, Gal4-DAX1, luciferase luminescence; Nuclear receptor subfamily 0 group B member 1 (Homo sapiens), P51843; HEK293 Gal4-DAX1 luciferase reporter; inhibition, % at 6.75 µM; 340,000 tested, 0.99% active; AID 504766, 2011;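 active = inhibition above the mean over all tested compounds plus 3 SD, cut at about 4.2% in these data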;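 note: 0% = DAX1-transfected cells with DMSO and 100% = empty-vector control cells with DMSO; inhibition shows as a rise in luminescence from relieved DAX1 repression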
# Target sequence (P51843 207-470 limits assumed): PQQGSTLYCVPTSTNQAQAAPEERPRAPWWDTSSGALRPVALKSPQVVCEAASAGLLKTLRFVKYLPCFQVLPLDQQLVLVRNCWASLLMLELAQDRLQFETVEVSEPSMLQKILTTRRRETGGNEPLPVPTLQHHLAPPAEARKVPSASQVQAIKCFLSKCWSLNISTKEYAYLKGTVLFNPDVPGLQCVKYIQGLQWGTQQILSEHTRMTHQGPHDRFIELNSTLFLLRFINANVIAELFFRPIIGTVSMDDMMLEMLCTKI
# hgDAF-12 ag: H. glycines DAF-12 receptor agonists, primary screen, cell-based, luminescence, HEK293, GAL4 fusion, UAS-luciferase; activation, % at 6.8 µM; HEK293 GAL4-hgDAF12 UAS-luciferase reporter, agonist luminescence; normalized to butyrate control; 370,000 tested, 1.8% active; Nuclear hormone receptor DAF-12 (Heterodera glycines), GAL4 fusion;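 active = activation above a cutoff set at the mean of all screened compounds plus 3 SD, cut at about 10% in these data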;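 note: 0% = DMSO wells and 100% = sodium butyrate wells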
# DAX1 inh-2: DAX1 (NR0B1) inhibitors on StAR promoter, primary screen, cell-based, luminescence, SF-1 (NR5A1), full-length DAX-1; HEK293T StAR-luciferase reporter, SF-1/DAX-1 repression relief; inhibition, % at 6.8 µM; 370,000 tested, 1.1% active; AID 652010, 2013;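 active = inhibition above the mean over all tested compounds plus 3 SD, cut at about 3.6% in these data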;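 note: 0% = DAX-1 cells with DMSO and 100% = cells lacking DAX-1 with DMSO; higher inhibition means more luminescence from relief of DAX-1 repression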
# ssDAF-12 act: S. stercoralis DAF-12 nuclear receptor activators, primary screen, cell-based, luminescence, HEK293, GRIP1 co-expression, lit1-tk-luc; HEK293 ssDAF-12/GRIP1 lit1-tk-luc reporter; % of 3 µM dafachronic acid response; activation, % at 6.8 µM; 370,000 tested, 1% active;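 active = activation above the mean over all tested compounds plus 3 SD, cut at about 0.9% in these data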;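 note: 0% = DMSO-only wells and 100% = 3 µM delta7-dafachronic acid wells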
# SMARCA2 activ: SMARCA2 (BRM) function activators, primary screen, cell-based, luminescence, high throughput. 370,000 tested, 1% active. AID 652017, 2013. activation, % at 9.1 µM. MG213 cells, MMTV-luciferase reporter, dexamethasone, overnight; in the data active = activation above about 7.8%;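 note: 0% = vehicle wells and 100% = reference activator wells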
# hcDAF12 agonist: H. contortus DAF-12 nuclear receptor activators, primary screen, cell-based, luminescence, HEK293, lit1-tk-luc reporter | 370,000 tested, 1.4% active | HEK293 hcDAF-12 lit1-tk-luc reporter; 0% DMSO, 100% Δ7-dafachronic acid | activation, % at 6.8 µM | AID 652067, 2013;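 active = activation above the mean of all tested compounds plus 3 SD, cut at about 5.5% in these data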;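 note: 100% = response to 3 µM Δ7-dafachronic acid high control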
# Active calls of the source: *; nt = not tested or not shown.
SMILES,DAX1 inh-1,hgDAF-12 ag,DAX1 inh-2,ssDAF-12 act,SMARCA2 activ,hcDAF12 agonist
COc1ccc(C2C(C(=O)NCc3ccccn3)c3ccccc3C(=O)N2C)cc1OC (stereo not given),1,-1,0,-1,-3,-1
CC1CCC(NC(=O)CNC(=O)c2cccs2)CC1 (stereo not given),2,8,4.4*,0,5,4
O=C(Nc1ccccc1)SC1CCCCC1,2,12*,1,0,0,3
COc1ccc(Cc2c(-c3ccc(F)cc3)nc3c4ccccc4ccn23)c(C)c1,nt,3,1,1,4,6.0*
CN(CC(=O)Nc1ccccc1C(F)(F)F)C(=O)c1cc2c(s1)CCCCC2,0,1,0,-1,0,0
Cc1nc(NC(=S)NC(=O)COc2ccccc2Cl)ccc1Br,0,-3,-1,0.9*,-2,-2
CC(=O)Nc1sc2c(c1C(c1cccc(Cl)c1)N1CCN(CCO)CC1)CCCC2 (stereo not given),4.9*,-2,0,-1,0,-2
O=C(Nc1c[nH]c(=O)[nH]c1=O)c1ccccc1Br,6.4*,-1,0,0,-4,0
Cc1noc(C)c1C(=O)NC(Cc1c[nH]c2ccccc12)C(=O)O (stereo not given),1,-1,-1,1.2*,-3,3
CCCCSc1oc(-c2ccco2)nc1S(=O)(=O)c1ccccc1,-2,0,-1,-1,-2,-2
CC(C)(C)OC(=O)N1CCN(C(=O)c2[nH]cnc2C(=O)Nc2cccc(Cl)c2)CC1,5.9*,4,0,-1,0,0
CSCCC(NC(=O)c1ccco1)C(=O)NC1CCC(C)CC1 (stereo not given),0,2,3.7*,-1,2,3
CC(CNC(=O)CN1C(=O)c2cccnc2Oc2ccc(Cl)cc21)c1ccccc1 (stereo not given),-2,-2,0,-1,1,1
CC(Sc1nc2ccccc2s1)C(=O)N1CCOCC1 (stereo not given),2,3,1,1.2*,-4,3
COc1cccc(-c2cc(C(=O)Nn3cnnc3)c3ccccc3n2)c1,-1,0,1,0,-1,6.0*
C[C@@H]1CN(Cc2nnnn2CC(=O)NCCCn2cccn2)C[C@H](C)O1,0,0,0,-1,7.9*,0
CCN(CC)c1ccc(N=C2C=CC(=O)C=C2NC(C)=O)cc1,nt,8,3.9*,0,1,3
COc1ccc(NS(=O)(=O)c2ccc(NC(=S)NC(=O)c3cccnc3)cc2)nn1,nt,2,0,-2,0,-1
c1ccc(-c2nc(-c3ccccn3)no2)cc1,-4,3,3,-1,-2,6.4*
CCCN1CCC(NC(=O)Cc2ccccc2OC)CC1,3,-1,1,-1,-1,-1
Cc1ccc(-c2cnn(-c3cccc([N+](=O)[O-])c3)c2N)cc1,2,11*,0,-1,2,-1
O=c1c(Cl)cc(Cl)nn1-c1ccccc1,-1,0,-1,-2,1,1
COc1ccc2c(c1)nc(-c1cccc(Br)c1)c(=O)n2C(c1ccccn1)c1nc2ccccc2[nH]1 (stereo not given),nt,9,2,0.9*,7.9*,4
CC(C)c1onc(C(=O)Nc2sc3c(c2C#N)CCC3)c1[N+](=O)[O-],2,-2,0,-1,2,1
COc1cccc(S(=O)(=O)NCc2ccc(C(=O)N3CCN(c4ccccc4)CC3)cc2)c1,-1,-1,-3,-1,-1,-3
SMILES,DAX1 inh-1,hgDAF-12 ag,DAX1 inh-2,ssDAF-12 act,SMARCA2 activ,hcDAF12 agonist
CC(C)C[C@H]1CNC(=S)N1CC1CCN(CCC2CCCC2)CC1,-1,3,3,-1,-5,0
Cc1ccc(CSc2nnc(-c3cc(-c4ccc(C)cc4)n[nH]3)n2N)cc1,nt,-1,0,-1,-3,-2
C=CCC1(CC=C)CCCN1C(=O)c1ccc2oc(CCCC)nc2c1,4.9*,12*,1,0,1,6.3*
CC1(C)C2CCC(CN)C1C2 (stereo not given),5.3*,4,0,-1,0,-2
CCC1(c2ccccc2)NC(=O)N(CC(=O)N(C)Cc2c(F)cccc2Cl)C1=O (stereo not given),-1,0,0,-1,0,-1
O=C(CSc1nccc(-c2cccs2)n1)Nc1ccc(F)c(Cl)c1,-1,2,0,-1,2,1
O=C(NC1CCS(=O)(=O)C1)/C(=C/c1ccc(Cl)cc1)NC(=O)c1ccccc1 (stereo not given),4.8*,1,-1,-1,1,1
COc1ccc(C(c2c[nH]c3ccccc23)c2c[nH]c3ccccc23)cc1O,3,5,-1,2.8*,2,5
CCOC(=O)N1CCC(n2c(SCC(=O)NCCC3=CCCCC3)nc3ccccc3c2=O)CC1,4.4*,-2,-1,-2,1,-4
Nc1cc2c(cc1Br)-c1ccc(F)cc1C2O (stereo not given),2,12*,0,1,0,3
CCCCn1c2ccc(F)cc2c2nnc(SCCN3CCOCC3)nc21,-1,-4,0,-1,3,-2
CCOc1cc(/C=C(\C#N)c2nc3ccccc3[nH]2)ccc1OC(C)C(=O)O (stereo not given),2,1,-1,-1,3,0
COc1ccc(NC(=O)CSc2nc3nc(-c4cccs4)cc(C(F)(F)F)c3c(=O)[nH]2)c(OC)c1,0,2,0,-1,1,0
CC(NC(=O)C12CC3CC(CC(O)(C3)C1)C2)c1ccccc1 (stereo not given),5.7*,-2,0,-1,0,-1
CCCNS(=O)(=O)c1ccc(CCC(=O)NCc2ccco2)cc1,0,0,0,-1,-3,-1
COc1cc(/C=N/n2c(-c3ccccc3)n[nH]c2=S)ccc1O,1,1,-1,0,-1,0
O=C(N/N=C/c1ccc(F)cc1)c1ccccc1,5.2*,13*,3,0,3,3
COc1cccc(NC(=O)CSc2nnc(-c3ccc(C)cc3)o2)c1,6.1*,11*,6.5*,0,4,3
O=C(Nc1ccc(N2CCCC2)c(Cl)c1)c1ccco1,-1,12*,4,0,2,3
Nc1nc(SCc2cccnc2)c2ncn(C3OC(CO)C(O)C3O)c2n1 (stereo not given),-1,5,1,0,1,0
